According to the supplement of paper PMC12350171:
Counter-ions that a name gives are not always drawn.

Columns and labels:
Settings in all cases: 20 µM
[1] = test system: Salmonella enterica typhimurium; test: growth AUC normalised to DMSO control (fraction of control); higher = less growth inhibition, active = hit call of the paper
Procedure, shortened: (§1)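 After two anaerobic passages, pathogens were added at a starting OD578 of 0.01 to pre-reduced mGAM plates holding compound at 20 μM with 1% DMSO; hemin and NAD were supplemented for Haemophilus parainfluenzae. Sealed with breathable membranes, plates were read at OD578 hourly for 24 h, in three biological replicates. The trapezoidal rule, applied up to the exponential-to-stationary transition, gave the growth-curve AUC, which was normalised to DMSO controls on the same plate.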

Shigella flexneri = test: as above
Procedure, shortened: as §1

Vibrio cholerae = test: as above
Procedure, shortened: as §1

[2] = test system: Yersinia pseudotuberculosis; test: as above
Procedure, shortened: as §1

P. vulgatus RND KO = test: growth AUC normalised to DMSO control (median) (fraction of control); higher = less growth inhibition, active = hit call of the paper
Procedure, shortened: (§2)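 After two overnight anaerobic passages, strains were inoculated at OD578 0.01 into mGAM in 96-well plates containing approved-drug library compounds at 20 μM and 1% DMSO. Growth was followed by reading OD578 hourly for 24 h within an anaerobic incubator. Area under the curve, taken by the trapezoidal rule up to the start of stationary phase, was normalised to same-plate vehicle wells, and the median of three biological replicates is listed.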

P. vulgatus WT = test: as above
Procedure, shortened: as §2

[3] = test system: S. enterica typhimurium WT; test: as above
Procedure, shortened: as §2

[4] = test system: S. enterica typhimurium tolC KO; test: as above
Procedure, shortened: as §2

Measured: growth AUC normalised to DMSO control
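Throughout, for growth AUC normalised to DMSO control (median): active when median AUC fell below 0.1.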

C[C@]12C=CC(=O)C=C1CC[C@@H]1[C@@H]2C(=O)C[C@@]2(C)[C@H]1CC[C@]2(O)C(=O)CO [Prednisone]
inactive: [1] 1.01 | Shigella flexneri 0.994 | Vibrio cholerae 1 | [2] 1.01 | P. vulgatus RND KO 1.02 | P. vulgatus WT 1.02 | [3] 0.994 | [4] 0.999

C[C@@H]1CCC[C@H](C)N1NC(=O)c1ccc(Cl)c(S(N)(=O)=O)c1 [Clopamide]
inactive: [1] 0.976 | Shigella flexneri 0.97 | Vibrio cholerae 0.982 | [2] 0.992 | P. vulgatus RND KO 1 | P. vulgatus WT 0.981 | [3] 1.01 | [4] 0.988

C[C@]12CCC(=O)C=C1CC[C@@H]1[C@@H]2C(=O)C[C@@]2(C)[C@H]1CC[C@]2(O)C(=O)CO [Cortisone]
inactive: [1] 0.993 | Shigella flexneri 0.945 | Vibrio cholerae 0.983 | [2] 0.982 | P. vulgatus RND KO 0.994 | P. vulgatus WT 1 | [3] 1 | [4] 0.995

O=C(NCCN1CCOCC1)c1ccc(Cl)cc1 [Moclobemide]
inactive: [1] 0.981 | Shigella flexneri 0.961 | Vibrio cholerae 0.957 | [2] 1.01 | P. vulgatus RND KO 0.994 | P. vulgatus WT 0.987 | [3] 0.998 | [4] 0.996

COc1ccc2c3c1O[C@H]1C[C@@H](O)C=C[C@@]31CCN(C)C2 [Galanthamine hydrobromide]
inactive: [1] 0.995 | Shigella flexneri 0.95 | Vibrio cholerae 0.986 | [2] 1.02 | P. vulgatus RND KO 0.998 | P. vulgatus WT 1 | [3] 1 | [4] 0.995

CN(C)CCOC(c1ccccc1)c1ccccc1 [Diphenhydramine hydrochloride]
inactive: [1] 0.993 | Shigella flexneri 0.976 | Vibrio cholerae 0.976 | [2] 0.969 | P. vulgatus RND KO 1.01 | P. vulgatus WT 1 | [3] 0.981 | [4] 1

CCc1cccc(CC)c1NC(=O)CN(CC(=O)O)CC(=O)O [Etifenin]
inactive: [1] 0.985 | Shigella flexneri 0.99 | Vibrio cholerae 0.989 | [2] 0.999 | P. vulgatus RND KO 0.998 | P. vulgatus WT 1.01 | [3] 1 | [4] 0.993

NS(=O)(=O)c1cc2c(cc1Cl)NCNS2(=O)=O [Hydrochlorothiazide]
inactive: [1] 1.02 | Shigella flexneri 0.994 | Vibrio cholerae 1.05 | [2] 1.01 | P. vulgatus RND KO 0.981 | P. vulgatus WT 0.997 | [3] 0.996 | [4] 1.02

Cc1cc(-n2c(=O)[nH]c(=O)n(C)c2=O)ccc1Oc1ccc(SC(F)(F)F)cc1 [Toltrazuril]
inactive: [1] 1.01 | Shigella flexneri 0.995 | Vibrio cholerae 1 | [2] 1.01

C=CCSCC1Nc2cc(Cl)c(S(N)(=O)=O)cc2S(=O)(=O)N1 (configuration not stated) [Althiazide]
inactive: [1] 1.04 | Shigella flexneri 1.08 | Vibrio cholerae 1.03 | [2] 0.985 | P. vulgatus RND KO 1.04 | P. vulgatus WT 1.08 | [3] 1.01 | [4] 1.01

COc1c(O[C@@H]2O[C@H](CO)[C@@H](O)[C@H](O)[C@H]2O)cc2c(c1OC)-c1ccc(SC)c(=O)cc1[C@@H](NC(C)=O)CC2 [Thiocolchicoside]
inactive: [1] 0.993 | Shigella flexneri 0.98 | Vibrio cholerae 1 | [2] 0.988 | P. vulgatus RND KO 1.01 | P. vulgatus WT 0.999 | [3] 1 | [4] 1

CC1=C(CC(=O)O)c2cc(F)ccc2/C1=C\c1ccc([S+](C)[O-])cc1 (configuration not stated) [Sulindac]
inactive: [1] 0.976 | Shigella flexneri 0.994 | Vibrio cholerae 1.01 | [2] 1.03 | P. vulgatus RND KO 0.996 | P. vulgatus WT 0.968 | [3] 1 | [4] 0.984

Nc1ccn([C@@H]2O[C@H](CO)[C@@H](O)C2(F)F)c(=O)n1 [Gemcitabine]
inactive: [1] 1.01 | Shigella flexneri 1.04 | Vibrio cholerae 1.01 | [2] 1.03 | P. vulgatus RND KO 1.01 | P. vulgatus WT 1.02 | [3] 0.983

CCOC(=O)/C=C(C)/C=C/C=C(C)/C=C/c1c(C)cc(OC)c(C)c1C [Etretinate]
inactive: [1] 1.01 | Shigella flexneri 1.03 | Vibrio cholerae 0.998 | [2] 1 | P. vulgatus RND KO 1.03 | P. vulgatus WT 1.06 | [3] 1 | [4] 0.991

NNCCc1ccccc1 [Phenelzine sulfate]
inactive: [1] 1.03 | Shigella flexneri 1.05 | Vibrio cholerae 1.03 | [2] 1.02 | P. vulgatus RND KO 1.1 | P. vulgatus WT 1.16 | [3] 0.994 | [4] 0.955

CC(CNC1CCCCC1)OC(=O)c1ccccc1 (configuration not stated) [Hexylcaine hydrochloride]
inactive: [1] 0.993 | Shigella flexneri 0.97 | Vibrio cholerae 0.996 | [2] 0.986 | P. vulgatus RND KO 1 | P. vulgatus WT 1.01 | [3] 0.995 | [4] 0.992

Clc1ccc(COC(Cn2ccnc2)c2ccc(Cl)cc2Cl)cc1 (configuration not stated) [Econazole nitrate]
inactive: [1] 0.977 | Shigella flexneri 0.987 | Vibrio cholerae 0.962 | [2] 1.01 | P. vulgatus RND KO 0.899 | P. vulgatus WT 0.902 | [3] 1 | [4] 0.912

CNCCC=C1c2ccccc2CCc2ccccc21 [Nortriptyline hydrochloride]
inactive: [1] 0.998 | Shigella flexneri 0.991 | Vibrio cholerae 0.937 | [2] 0.992 | P. vulgatus RND KO 0.99 | P. vulgatus WT 1.01 | [3] 1 | [4] 0.971

CCCCOc1ccc(CC(=O)NO)cc1 [Bufexamac]
inactive: [1] 0.996 | Shigella flexneri 0.974 | Vibrio cholerae 1.01 | [2] 0.956 | P. vulgatus RND KO 1.01 | P. vulgatus WT 0.991 | [3] 0.997 | [4] 0.967

O=C(O)c1cc(=O)c2c(OCC(O)COc3cccc4oc(C(=O)O)cc(=O)c34)cccc2o1 [Cromolyn disodium salt]
inactive: [1] 0.98 | Shigella flexneri 0.995 | Vibrio cholerae 1 | [2] 1 | P. vulgatus RND KO 1.03 | P. vulgatus WT 1.03 | [3] 1.02 | [4] 0.996

CN(C)CCN(Cc1ccccc1)c1ccccn1 [Tripelennamine hydrochloride]
inactive: [1] 1 | Shigella flexneri 0.993 | Vibrio cholerae 1.01 | [2] 0.973 | P. vulgatus RND KO 0.982 | P. vulgatus WT 0.985 | [3] 0.965 | [4] 1

COc1cc(OC)c(C(=O)CCCN2CCCC2)c(OC)c1 [Buflomedil hydrochloride]
inactive: [1] 1 | Shigella flexneri 0.997 | Vibrio cholerae 0.997 | [2] 1.01 | P. vulgatus RND KO 0.997 | P. vulgatus WT 0.994 | [3] 0.995 | [4] 1

CC(Oc1ccccc1)C(=O)N[C@@H]1C(=O)N2[C@@H]1SC(C)(C)[C@@H]2C(=O)O (some centres not stated) [Phenethicillin potassium salt]
active: [2] 0.898 | P. vulgatus RND KO 0.0155 | P. vulgatus WT 0.00969 | [4] 0.00227
inactive: [1] 1.01 | Shigella flexneri 1.02 | Vibrio cholerae 1 | [3] 1

CC(C)(C)NCC(O)c1ccc(O)c(CO)c1 (configuration not stated) [Salbutamol]
inactive: [1] 0.985 | Shigella flexneri 0.97 | Vibrio cholerae 0.984 | [2] 0.985 | P. vulgatus RND KO 0.985 | P. vulgatus WT 0.956 | [3] 0.992 | [4] 0.997

CCCNC(C)C(=O)Nc1ccccc1C (configuration not stated) [Prilocaine hydrochloride]
inactive: [1] 0.987 | Shigella flexneri 1 | Vibrio cholerae 1 | [2] 0.998 | P. vulgatus RND KO 0.99 | P. vulgatus WT 1 | [3] 0.992 | [4] 0.993

CS(=O)(=O)c1ccc(C2=C(c3ccccc3)C(=O)OC2)cc1 [Rofecoxib]
inactive: [1] 1.01 | Shigella flexneri 0.99 | Vibrio cholerae 1.02 | [2] 0.995 | P. vulgatus RND KO 1 | P. vulgatus WT 1.03 | [3] 1 | [4] 0.98

CC[C@H](C)C(=O)O[C@H]1C[C@H](O)C=C2C=C[C@H](C)[C@H](CC[C@@H](O)C[C@@H](O)CC(=O)O)[C@H]21 [Pravastatin]
inactive: [1] 1.04 | Shigella flexneri 1.08 | Vibrio cholerae 1.09 | [2] 1.02 | P. vulgatus RND KO 1.05 | P. vulgatus WT 1.06 | [3] 1.02 | [4] 1.01

CO[C@@]1(NC(=O)C(C(=O)O)c2ccc(O)cc2)C(=O)N2C(C(=O)O)=C(CSc3nnnn3C)CO[C@@H]21 (some centres not stated) [Moxalactam disodium salt]
active: [1] 0.00566 | Shigella flexneri 0.0488 | Vibrio cholerae 0.639 | [2] 0.149 | P. vulgatus RND KO 0.0332 | P. vulgatus WT 0.0488

O=C1c2ccccc2S(=O)(=O)N1CCCCN1CCN(c2ncccn2)CC1 [Ipsapirone]
inactive: [1] 0.991 | Shigella flexneri 0.99 | Vibrio cholerae 0.957 | [2] 0.998 | P. vulgatus RND KO 1 | P. vulgatus WT 1.01 | [3] 0.989 | [4] 1.01

c1ccc(C2CN3CCSC3=N2)cc1 (configuration not stated) [Tetramisole hydrochloride]
inactive: [1] 1.01 | Shigella flexneri 1.03 | Vibrio cholerae 1.01 | [2] 1.01

Cc1cn([C@H]2C=C[C@@H](CO)O2)c(=O)[nH]c1=O [Stavudine]
inactive: [1] 1.01 | Shigella flexneri 1.03 | Vibrio cholerae 1.03 | [2] 0.992 | P. vulgatus RND KO 1 | P. vulgatus WT 1.05 | [3] 1.03 | [4] 1.02
